Among all 5,500 compounds or so, about 2,000 (36%) were called active. Not shown: some 18% with an inconclusive outcome. No stated cut-off is given here; in the data, active means normalized growth mostly below about 0.91 (no sharp cut-off); inconclusive means no clear call, values can overlap the other calls; inactive means mostly above about 0.92. This is one part of the list.
Experiment: chemical genetic growth profiling, strain panel (AID 1159580);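 further: tested at 20 µM; growth read once vehicle control cultures reached saturation at 30 °C; 1 = growth at the plate median or of vehicle wells; lower values mean less growth of the strain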
Conditions: growth OD

Measured: normalized growth

Nc1ccc(S(=O)(=O)Nc2cnc3ccccc3n2)cc1
inactive: S. cerevisiae deletion strains, locus YJR075W, strain HOC1, active compounds read low 0.982 | S. cerevisiae deletion strains, locus YKL009W, strain mrt4, active compounds read low 0.971 | S. cerevisiae deletion strains, locus YKL068W, active compounds read low 0.985 | S. cerevisiae deletion strains, locus YKL085W, strain MDH1 (second series), active compounds read low 0.98 | S. cerevisiae deletion strains, locus YKL085W, strain MDH1, active compounds read low 0.98 | S. cerevisiae deletion strains, locus YKL160W, strain elf1, active compounds read low 1.01 | S. cerevisiae deletion strains, locus YKL190W, strain CNB1, active compounds read low 0.976 | S. cerevisiae deletion strains, locus YKR001C, strain vps1, active compounds read low 0.969 | S. cerevisiae deletion strains, locus YKR026C, strain gcn3, active compounds read low 1.02 | S. cerevisiae deletion strains, locus YKR091W, strain srl3, active compounds read low 1.01 | S. cerevisiae deletion strains, locus YLL001W, strain dnm1, active compounds read low 1.02 | S. cerevisiae deletion strains, locus YLL026W, active compounds read low 1.01 | S. cerevisiae deletion strains, locus YLL041C, strain sdh2, active compounds read low 1 | S. cerevisiae deletion strains, locus YLR027C, strain aat2, active compounds read low 1.01 | S. cerevisiae deletion strains, locus YLR039C, strain RIC1, active compounds read low 0.959 | S. cerevisiae deletion strains, locus YLR058C, strain SHM2, active compounds read low 0.971 | S. cerevisiae deletion strains, locus YLR102C, strain apc9, active compounds read low 0.992 | S. cerevisiae deletion strains, locus YLR113W, strain HOG1, active compounds read low 0.967 | S. cerevisiae deletion strains, locus YLR221C, strain rsa3, active compounds read low 0.995 | S. cerevisiae deletion strains, locus YLR258W, strain gsy2, active compounds read low 1.01 | S. cerevisiae deletion strains, locus YLR262C, strain YPT6 (second series), active compounds read low 1.02 | S. cerevisiae deletion strains, locus YLR262C, strain YPT6, active compounds read low 0.964 | S. cerevisiae deletion strains, locus YLR268W, strain sec22, active compounds read low 0.904 | S. cerevisiae deletion strains, locus YLR320W, strain mms22, active compounds read low 1.01 | S. cerevisiae deletion strains, locus YLR330W, strain CHS5, active compounds read low 0.995 | S. cerevisiae deletion strains, locus YLR342W, strain FKS1 (second series), active compounds read low 1.02 | S. cerevisiae deletion strains, locus YLR342W, strain FKS1, active compounds read low 1.01 | S. cerevisiae deletion strains, locus YLR357W, strain rsc2, active compounds read low 0.995 | S. cerevisiae deletion strains, locus YLR370C, strain arc18, active compounds read low 1.03 | S. cerevisiae deletion strains, locus YLR371W, strain rom2, active compounds read low 0.984 | S. cerevisiae deletion strains, locus YLR384C, strain iki3, active compounds read low 1.01 | S. cerevisiae deletion strains, locus YLR418C, strain cdc73, active compounds read low 0.979 | S. cerevisiae deletion strains, locus YML016C, strain PPZ1, active compounds read low 0.996 | S. cerevisiae deletion strains, locus YML032C, strain rad52, active compounds read low 0.979 | S. cerevisiae deletion strains, locus YML120C, strain ndi1, active compounds read low 1.02 | S. cerevisiae deletion strains, locus YML124C, strain tub3, active compounds read low 0.978 | S. cerevisiae deletion strains, locus YMR058W, strain fet3, active compounds read low 1.02 | S. cerevisiae deletion strains, locus YMR078C, strain ctf18, active compounds read low 0.974 | S. cerevisiae deletion strains, locus YMR125W, strain sto1, active compounds read low 1.03 | S. cerevisiae deletion strains, locus YMR129W, active compounds read low 1.02 | S. cerevisiae deletion strains, locus YMR205C, strain PFK2, active compounds read low 1.02 | S. cerevisiae deletion strains, locus YMR223W, strain ubp8, active compounds read low 1 | S. cerevisiae deletion strains, locus YMR231W, strain pep5, active compounds read low 1.01 | S. cerevisiae deletion strains, locus YMR263W, strain SAP30, active compounds read low 0.978 | S. cerevisiae deletion strains, locus YMR307W, strain GAS1, active compounds read low 1.1 | S. cerevisiae deletion strains, locus YNL067W, strain RPL9B, active compounds read low 0.977 | S. cerevisiae deletion strains, locus YNL071W, strain lat1, active compounds read low 1.02 | S. cerevisiae deletion strains, locus YNL153C, strain GIM3, active compounds read low 0.962 | S. cerevisiae deletion strains, locus YNL183C, strain NPR1, active compounds read low 0.921 | S. cerevisiae deletion strains, locus YNL209W, strain ssb2, active compounds read low 1.02 | S. cerevisiae deletion strains, locus YNL233W, strain BNI4, active compounds read low 0.984 | S. cerevisiae deletion strains, locus YNL248C, strain rpa49, active compounds read low 1.02 | S. cerevisiae deletion strains, locus YNL250W, strain rad50, active compounds read low 0.98 | S. cerevisiae deletion strains, locus YNL271C, strain bni1, active compounds read low 0.985 | S. cerevisiae deletion strains, locus YNL298W, strain CLA4, active compounds read low 0.988 | S. cerevisiae deletion strains, locus YNL307C, strain MCK1, active compounds read low 0.983 | S. cerevisiae deletion strains, locus YNL322C, strain KRE1 (second series), active compounds read low 0.997 | S. cerevisiae deletion strains, locus YNL322C, strain KRE1, active compounds read low 0.992 | S. cerevisiae deletion strains, locus YNR049C, strain mso1, active compounds read low 1.01 | S. cerevisiae deletion strains, locus YNR052C, strain pop2, active compounds read low 0.987 | S. cerevisiae deletion strains, locus YOL006C, strain TOP1, active compounds read low 0.997 | S. cerevisiae deletion strains, locus YOL012C, strain htz1 1.64 | S. cerevisiae deletion strains, locus YOL147C, strain pex11, active compounds read low 0.988 | S. cerevisiae deletion strains, locus YOR001W, strain rrp6, active compounds read low 1.02 | S. cerevisiae deletion strains, locus YOR061W, strain CKA2, active compounds read low 0.961 | S. cerevisiae deletion strains, locus YOR069W, strain VPS5, active compounds read low 0.995 | S. cerevisiae deletion strains, locus YOR070C, strain gyp1, active compounds read low 1.01 | S. cerevisiae deletion strains, locus YOR080W, strain dia2, active compounds read low 1.02 | S. cerevisiae deletion strains, locus YOR083W, strain WHI5, active compounds read low 0.99 | S. cerevisiae deletion strains, locus YOR106W, strain vam3, active compounds read low 1.03 | S. cerevisiae deletion strains, locus YOR136W, strain idh2, active compounds read low 0.98 | S. cerevisiae deletion strains, locus YOR144C, strain elg1, active compounds read low 0.977 | S. cerevisiae deletion strains, locus YOR184W, strain ser1, active compounds read low 0.98 | S. cerevisiae deletion strains, locus YOR231W, strain MKK1, active compounds read low 0.975 | S. cerevisiae deletion strains, locus YOR265W, strain rbl2, active compounds read low 1.01 | S. cerevisiae deletion strains, locus YOR270C, strain vph1, active compounds read low 1.02 | S. cerevisiae deletion strains, locus YOR290C, strain snf2, active compounds read low 0.998 | S. cerevisiae deletion strains, locus YOR316C, strain cot1, active compounds read low 0.969 | S. cerevisiae deletion strains, locus YPL051W, strain arl3, active compounds read low 1 | S. cerevisiae deletion strains, locus YPL055C, strain LGE1, active compounds read low 0.94 | S. cerevisiae deletion strains, locus YPL078C, strain atp4, active compounds read low 1.02 | S. cerevisiae deletion strains, locus YPL106C, strain sse1, active compounds read low 1.03 | S. cerevisiae deletion strains, locus YPL240C, strain hsp82, active compounds read low 1.02 | S. cerevisiae deletion strains, locus YPL256C, strain CLN2, active compounds read low 0.96 | S. cerevisiae deletion strains, locus YPR119W, strain clb2, active compounds read low 0.986 | S. cerevisiae deletion strains, locus YPR141C, strain kar3, active compounds read low 0.972 | S. cerevisiae deletion strains, locus YPR163C, strain tif3, active compounds read low 0.989 | S. cerevisiae deletion strains, locus YPR167C, strain met16, active compounds read low 0.987 | S. cerevisiae deletion strains, strain wtn01, active compounds read low 0.991 | S. cerevisiae strains, strain wild type, active compounds read low 0.986

From PubChem BioAssay AID1159580 (chemical genetic matrix, 2015)
